Values joined by “and” are separate entries in the source; they are usually repeats but may differ in a detail not shown here. Identical values can stand only once. Records with an inconclusive call do not appear. A call without a number means that no potency is given here. Active and inactive are the calls of the source. Unless noted, calls follow the shape of the dose curve; as a rule, active = well fitted curve in the direction sought with a large enough effect in the repeat runs; inconclusive = weak or mixed curves; inactive = no such curve, though single readings can be large; an effect the other way counts as inactive or inconclusive.
Columns and labels:
[1] = qHTS assay to identify small molecule antagonists of the glucocorticoid receptor (GR) signaling pathway - cell viability counter screen (AID 720693); also: nearly all actives have a fitted effect of over 55% in size
[2] = qHTS assay for identifying genotoxic compounds that show differential cytotoxicity against isogenic chicken DT40 cell lines with known DNA damage response pathways - wild type cell line (AID 743012); also: nearly all actives have a fitted effect of over 60% in size
Summary of the method: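 Cytotoxicity in repair-proficient parental chicken DT40 cells serves as the comparator for Rad54/Ku70- and Rev3-deficient lines. Cells were exposed to compounds for 40 h at 37 C/5% CO2, and ATP-based luminescence (CellTiter-Glo) measured viability.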

[3] = qHTS assay for identifying genotoxic compounds that show differential cytotoxicity against isogenic chicken DT40 cell lines with known DNA damage response pathways - Rev3 mutant cell line (AID 743014); also: nearly all actives have a fitted effect of over 55% in size
[4] = qHTS assay for identifying genotoxic compounds that show differential cytotoxicity against isogenic chicken DT40 cell lines with known DNA damage response pathways - Rad54/Ku70 mutant cell line (AID 743015); also: nearly all actives have a fitted effect of over 60% in size
[5] = qHTS assay to identify small molecule antagonists of the androgen receptor (AR) signaling pathway - cell viability counter screen (AID 743033; also: nearly all actives have a fitted effect of over 45% in size)
[6] = qHTS assay to identify small molecule antagonists of the androgen receptor (AR) signaling pathway using the MDA cell line - cell viability counter screen (AID 743041; also: nearly all actives have a fitted effect of over 45% in size)
Summary of the method: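 Viability read by CellTiter-Fluor fluorescence in the same wells as the antagonist screen, added after 15.5 h of a 16 h, 37C exposure. Human breast carcinoma MDA-kb2 AR-luc cells, compounds co-dosed with agonist R1881.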

[7] = qHTS assay to identify small molecule antagonists of the thyroid receptor (TR) signaling pathway - cell viability counter screen (AID 743064); also: nearly all actives have a fitted effect of over 50% in size
Summary of the method: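 GH3.TRE-Luc cells, 4 h pre-plating; cpd + T3 1 nM final; 37 °C 23.5 h; CellTiter-Fluor 30 min; fluorescence read.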

[8] = qHTS assay to identify small molecule antagonists of the thyroid receptor (TR) signaling pathway (AID 743065); also: series mostly up to about 70 µM; nearly all actives have a fitted effect of over 55% in size
Summary of the method: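 Antagonism measured as loss of luciferase signal in GH3 cells stably carrying a TRE-luciferase reporter, co-treated with compound and T3 (1 nM final) for 23.5 h at 37 C. Viability was read in the same well by CellTiter-Fluor.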

[9] = test system: thyroid hormone receptor (rat, GH3 cells); assay: qHTS assay to identify small molecule agonists of the thyroid receptor (TR) signaling pathway (AID 743066; calls by dose curve)
[10] = qHTS assay to identify small molecule antagonists of the estrogen receptor alpha (ER-alpha) signaling pathway - cell viability counter screen (AID 743074; calls by dose curve;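 also: HEK293 cells carrying ER-alpha-UAS-bla reporter stimulated with 17beta-estradiol; nearly all actives have a fitted effect of over 45% in size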)
[11] = target: Estrogen receptor (Homo sapiens) (UniProt P03372); assay: qHTS assay to identify small molecule agonists of the estrogen receptor alpha (ER-alpha) signaling pathway (AID 743075; calls by dose curve;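 also: HEK293 GripTite cells with ER-alpha and UAS-driven beta-lactamase reporter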)
Chain of Estrogen receptor (Homo sapiens) (P03372 whole entry, looked up): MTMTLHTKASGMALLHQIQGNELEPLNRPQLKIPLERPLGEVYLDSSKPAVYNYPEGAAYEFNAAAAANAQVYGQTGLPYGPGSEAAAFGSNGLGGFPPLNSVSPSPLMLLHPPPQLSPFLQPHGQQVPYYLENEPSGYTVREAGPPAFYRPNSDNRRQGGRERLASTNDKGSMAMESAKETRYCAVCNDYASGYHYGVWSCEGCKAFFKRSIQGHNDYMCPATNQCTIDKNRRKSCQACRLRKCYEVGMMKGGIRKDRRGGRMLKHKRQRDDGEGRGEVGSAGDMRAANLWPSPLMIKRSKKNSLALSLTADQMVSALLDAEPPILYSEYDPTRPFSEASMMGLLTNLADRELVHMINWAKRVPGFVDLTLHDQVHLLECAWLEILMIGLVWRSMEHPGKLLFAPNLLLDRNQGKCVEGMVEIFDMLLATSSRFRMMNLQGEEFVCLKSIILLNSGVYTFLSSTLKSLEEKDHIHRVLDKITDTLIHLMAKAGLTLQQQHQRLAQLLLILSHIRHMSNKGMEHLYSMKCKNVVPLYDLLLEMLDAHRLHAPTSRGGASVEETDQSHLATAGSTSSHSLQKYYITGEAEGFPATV

[12] = target: Estrogen receptor (Homo sapiens) (UniProt P03372); assay: qHTS assay to identify small molecule agonists of the estrogen receptor alpha (ER-alpha) signaling pathway using the BG1 cell line (AID 743079); also: nearly all actives have a fitted effect of over 20% in size
[13] = qHTS assay to identify small molecule antagonists of the estrogen receptor alpha (ER-alpha) signaling pathway using the BG1 cell line (AID 743080; calls by dose curve;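 also: BG1 cells stimulated with 17beta-estradiol alongside compound; series mostly up to about 70 µM; nearly all actives have a fitted effect of over 25% in size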)
Summary of the method: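 Luminescence from a 4×ERE-luciferase reporter in BG1-Luc-4E2 cells served as read-out. Cells, pre-cultured 5 days in stripped-serum phenol-red-free medium, were exposed to compound with 17beta-estradiol co-stimulation for 21.5 h at 37 C.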

[14] = qHTS assay to identify small molecule antagonists of the estrogen receptor alpha (ER-alpha) signaling pathway using the BG1 cell line - cell viability counter screen (AID 743081);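 also: compound given together with 17beta-estradiol as the ER stimulus; series mostly up to about 70 µM; nearly all actives have a fitted effect of over 45% in size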
Aromatase (Homo sapiens) = Aromatase (Homo sapiens) (UniProt P11511); assay: qHTS assay to identify aromatase inhibitors (AID 743083); also: series mostly up to about 70 µM; nearly all actives have a fitted effect of over 55% in size
Chain of Aromatase (Homo sapiens) (P11511 whole entry, looked up): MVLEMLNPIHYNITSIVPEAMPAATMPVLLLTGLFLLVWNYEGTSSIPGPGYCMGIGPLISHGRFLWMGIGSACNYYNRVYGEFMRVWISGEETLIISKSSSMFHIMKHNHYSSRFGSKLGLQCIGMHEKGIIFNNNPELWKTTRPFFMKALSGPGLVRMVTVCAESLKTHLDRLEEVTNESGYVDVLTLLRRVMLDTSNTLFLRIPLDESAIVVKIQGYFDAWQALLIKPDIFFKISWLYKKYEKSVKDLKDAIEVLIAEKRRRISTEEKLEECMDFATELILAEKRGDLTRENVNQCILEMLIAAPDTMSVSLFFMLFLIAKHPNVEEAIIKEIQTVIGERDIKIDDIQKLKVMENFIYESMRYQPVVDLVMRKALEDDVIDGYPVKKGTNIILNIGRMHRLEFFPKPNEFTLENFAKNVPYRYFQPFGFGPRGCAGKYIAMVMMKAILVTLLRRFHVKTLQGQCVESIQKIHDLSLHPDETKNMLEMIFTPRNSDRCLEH

[15] = target: Estrogen receptor (Homo sapiens) (UniProt P03372); assay: qHTS assay to identify small molecule antagonists of the estrogen receptor alpha (ER-alpha) signaling pathway (AID 743069; active = well fitted curve in the direction sought with a large enough effect in the signal ratio in the repeat runs, not every such curve was filed as active; the % refers to the signal ratio)
Summary of the method: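 Antagonist mode: compounds in DMSO were co-added with 17beta-estradiol to ER-alpha-bla HEK293 cells (2% charcoal-stripped serum) and left 18 h at 37C. Reporter inhibition was measured as FRET fluorescence after 2 h LiveBLAzer substrate at room temperature.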

[16] = target: Androgen receptor (Homo sapiens) (UniProt P10275); assay: qHTS assay to identify small molecule antagonists of the androgen receptor (AR) signaling pathway (AID 743035; active = well fitted inhibition curve with a large enough effect in the signal ratio in the repeat runs, not every such curve was filed as active; the % refers to the signal ratio)
Chain of Androgen receptor (Homo sapiens) (P10275 whole entry, looked up): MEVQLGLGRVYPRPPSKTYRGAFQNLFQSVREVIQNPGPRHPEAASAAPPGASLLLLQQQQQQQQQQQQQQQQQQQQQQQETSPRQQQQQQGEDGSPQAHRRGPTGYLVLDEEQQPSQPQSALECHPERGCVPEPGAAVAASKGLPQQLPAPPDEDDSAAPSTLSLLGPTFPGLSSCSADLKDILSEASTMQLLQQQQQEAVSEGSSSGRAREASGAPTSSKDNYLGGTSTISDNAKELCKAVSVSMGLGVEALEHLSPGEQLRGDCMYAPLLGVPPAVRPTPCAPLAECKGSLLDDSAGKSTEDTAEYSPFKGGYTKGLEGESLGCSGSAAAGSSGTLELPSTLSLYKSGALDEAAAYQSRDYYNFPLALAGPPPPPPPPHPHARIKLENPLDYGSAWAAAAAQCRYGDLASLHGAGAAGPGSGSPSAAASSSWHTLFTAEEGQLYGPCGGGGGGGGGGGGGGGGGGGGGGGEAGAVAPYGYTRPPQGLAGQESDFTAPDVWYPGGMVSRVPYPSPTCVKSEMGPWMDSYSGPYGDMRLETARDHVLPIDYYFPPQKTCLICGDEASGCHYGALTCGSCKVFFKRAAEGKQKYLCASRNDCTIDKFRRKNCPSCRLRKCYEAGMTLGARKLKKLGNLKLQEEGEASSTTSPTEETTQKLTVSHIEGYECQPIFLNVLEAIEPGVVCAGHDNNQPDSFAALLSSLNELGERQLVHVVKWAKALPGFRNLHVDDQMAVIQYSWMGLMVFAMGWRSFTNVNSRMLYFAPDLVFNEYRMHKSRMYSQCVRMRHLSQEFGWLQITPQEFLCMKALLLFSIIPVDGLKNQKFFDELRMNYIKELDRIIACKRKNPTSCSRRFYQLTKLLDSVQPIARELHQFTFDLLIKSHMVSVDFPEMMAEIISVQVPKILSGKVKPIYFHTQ
Summary of the method: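 Steps: seed AR-UAS-bla GripTite HEK293 cells, incubate 4 h at 37C; pin in test compound, then add agonist R1881; incubate 16 h at 37C; add LiveBLAzer B/G FRET substrate, 2 h at room temperature; read fluorescence.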

[17] = target: Androgen receptor (Homo sapiens) (UniProt P10275); assay: qHTS assay to identify small molecule agonists of the androgen receptor (AR) signaling pathway (AID 743036; active = well fitted activation curve with a large enough effect in the signal ratio in the repeat runs, with a control signal flat, not every such curve was filed as active; the % refers to the signal ratio; also: potency is read from the fitted curve at half-maximal effect)
Summary of the method: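 AR-bla HEK293 cells, 2,000/well; 4 h preincubation 37C/5% CO2; compound (DMSO) 16 h at 37C; LiveBLAzer B/G FRET substrate 2 h RT; fluorescence intensity read-out.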

[18] = target: Androgen receptor (Homo sapiens) (UniProt P10275); assay: qHTS assay to identify small molecule agonists of the androgen receptor (AR) signaling pathway using the MDA cell line (AID 743040; also: nearly all actives have a fitted effect of over 20% in size; also: potency is read from the fitted curve at half-maximal effect)
Summary of the method: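 Luciferase agonist assay: 16 h compound exposure at 37C without CO2 in MDA-kb2 AR-luc cells, whose MMTV promoter responds to both AR and GR. Luminescence measured after 30 min room-temperature incubation with ONE-Glo.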

[19] = target: Androgen receptor (Homo sapiens) (UniProt P10275); assay: qHTS assay to identify small molecule antagonists of the androgen receptor (AR) signaling pathway using the MDA cell line (AID 743042; also: nearly all actives have a fitted effect of over 55% in size)
Summary of the method: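 Antagonist mode: compounds plus R1881 agonist added to MDA-kb2 AR-luc cells, incubated 16 h at 37C. Luciferase reporter luminescence quantified, with multiplexed CellTiter-Fluor readout for cell viability.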

SMILES	outcome [1]	Potency [2]	Potency [3]	Potency [4]	Potency [5]	Potency [6]	Potency [7]	Potency [8]	Potency [9]	outcome [10]	Potency [11]	Potency [12]	Potency [13]	Potency [14]	Potency (Aromatase (Homo sapiens))	Potency [15]	outcome [16]	Potency [17]	Potency [18]	outcome [19]
CC(=O)c1ccccc1	inactive	inactive	inactive	inactive	inactive	inactive	inactive	inactive	inactive	inactive	inactive	inactive	inactive	inactive	inactive	–	–	–	–	–
C=CCNC(N)=S	inactive	inactive	inactive	inactive	inactive	inactive	inactive	inactive	inactive	inactive	–	–	–	inactive	inactive	–	–	–	–	–
CC(=O)Nc1cccc(O)c1	inactive	inactive	inactive	inactive	inactive	inactive	–	inactive	inactive	inactive	inactive	inactive	inactive	inactive	inactive	–	–	–	–	–
O=C(O)CCCC[C@@H]1SC[C@@H]2NC(=O)N[C@@H]21	inactive	inactive	inactive	inactive	inactive	inactive	inactive	inactive	inactive	inactive	inactive	inactive	inactive	inactive	inactive	–	–	–	–	–
O=C1CCC(N2C(=O)c3ccccc3C2=O)C(=O)N1 (stereo not given)	inactive	inactive	inactive	inactive	inactive	inactive	inactive	inactive	inactive	inactive	–	–	–	inactive	inactive	–	–	–	–	–
CCOC(=O)NNc1nncc2ccccc12	inactive	inactive	inactive	inactive	inactive	inactive	inactive	inactive	inactive	inactive	inactive	inactive	inactive	inactive	inactive	inactive	–	–	–	–
CC(c1cc2ccccc2s1)N(O)C(N)=O (stereo not given)	inactive	inactive	inactive	inactive	inactive	inactive	–	inactive	inactive	inactive	inactive	inactive	inactive	inactive	inactive	–	inactive	inactive	inactive	inactive
O=[N+]([O-])c1ccc(/C=C/c2ccc([N+](=O)[O-])cc2S(=O)(=O)O)c(S(=O)(=O)O)c1	inactive	inactive	inactive	inactive	inactive	inactive	inactive	inactive	inactive	inactive	inactive	inactive	inactive	inactive	inactive	–	–	–	–	–
C#CCN(C)Cc1ccccc1	inactive	inactive	inactive	inactive	inactive	inactive	inactive	inactive	inactive	inactive	inactive	inactive	inactive	inactive	inactive	inactive	–	–	–	–
CCC(O)OC(O)CC (stereo not given)	inactive	inactive	inactive	inactive	inactive	inactive	–	inactive	inactive	inactive	inactive	inactive	inactive	inactive	inactive	inactive	–	–	–	–
OCC(CO)(CBr)CBr	inactive	inactive	inactive	inactive	inactive	inactive	inactive	inactive	inactive	inactive	–	–	–	inactive	inactive	–	–	–	–	–
COc1cc(Cc2cnc(N)nc2N)cc(OC)c1OC	inactive	inactive	inactive	inactive	inactive	inactive	inactive	inactive	inactive	inactive	inactive	inactive	inactive	inactive	inactive	inactive	–	–	–	–
CN(C)CCCN	inactive	inactive	inactive	inactive	inactive	inactive	inactive	inactive	inactive	inactive	inactive	inactive	inactive	inactive	inactive	inactive	–	–	–	–
CN(C)CCC(c1ccccc1)c1ccccn1 (stereo not given)	inactive	inactive	inactive	inactive	inactive	inactive	inactive	inactive	inactive	inactive	–	–	–	inactive	–	–	–	–	–	–
O=C(O)[C@H](O)[C@@H](O)[C@H](O)[C@H](O)CO	inactive	inactive	inactive	inactive	inactive	inactive	inactive	inactive	inactive	inactive	–	–	–	inactive	inactive	–	–	–	–	–
CCCCCCOCCO	inactive	inactive	inactive	inactive	inactive	inactive	inactive	inactive	inactive	inactive	inactive	inactive	inactive	inactive	inactive	inactive	–	–	–	–
C[C@H]1C[C@@H]2[C@H]([C@@H](O)C[C@@]3(C)[C@H]2CC[C@]3(O)C(=O)CO)[C@@]2(C)C=CC(=O)C=C12	inactive	inactive	inactive	inactive	inactive	inactive	–	inactive	inactive	inactive	–	–	–	inactive	inactive	–	–	32.3 nM (active) and 49 nM (active)	50.7 nM (active) and 38.6 nM (active)	inactive
